TIM10 inh: growth inhibitors of TIM10 yeast strain | S. cerevisiae TIM10 strain growth, BacTiter-Glo luminescence, 24 h | inhibition, % at 10 µM | actives 1.4% (n = 330,000) | AID 463195;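 active = inhibition of 40% or more at the single tested concentration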;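 also: wild-type TIM10 isogenic control strain grown at permissive 25 °C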
tim10-1 inh: tim10-1 yeast growth inhibition; S. cerevisiae tim10-1 ts strain growth, BacTiter-Glo, 24 h; inhibition, % at 20 µM; actives 2.2% (n = 330,000);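 active = inhibition of at least 40%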;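 also: mutant grown at 25 °C; 0% = DMSO wells with yeast and 100% = wells holding no yeast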
SUMO Mot1 rescue: inhibitors of SUMOylation pathway: yeast Mot1-301 growth rescue | S. cerevisiae Mot1-301 growth rescue, ATP luminescence, 38.5C; percent above DMSO median, 100 means doubled | growth rescue, % at 18.8 µM | actives 1% (n = 320,000);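 active = every valid replicate shows activation above 250% relative to neutral control wells; inactive = the rest, any valid replicate at or below 250%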;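 also: OY570 slx delta 5 strain wells were the positive control but not used for scaling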
tim23-1 inh: inhibits growth of tim23-1 mutant yeast; S. cerevisiae tim23-1 growth, BacTiter-Glo luminescence, 24 h; inhibition, % at 20 µM; actives 1.3% (n = 330,000);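 active = growth inhibition of the mutant yeast at or above 50%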;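 also: temperature-sensitive mutant grown at 25 °C; plate controls were DMSO-treated mutant yeast for no effect and medium wells lacking yeast for full effect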
PfHsp90 yeast 2: reduces growth (ATP signal) of yeast expressing P. falciparum Hsp90. S. cerevisiae expressing PfHsp90, BacTiter-Glo ATP, 48 h; yeast lacking PDR1 and PDR3 efflux regulators. inhibition, % at 9.4 µM. actives 0.32% (n = 310,000);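 active = every replicate shows inhibition above about 80%, whatever the replicate mean, limit read from the data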;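 also: 0% = DMSO neutral controls and 100% = 20 µM radicicol positive controls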
tim10-1 confirm: confirmation of tim10-1 mutant yeast growth inhibitors. shares compounds with tim10-1 inh. S. cerevisiae tim10-1 ts strain growth, BacTiter-Glo, 24 h. inhibition, % at 20 µM. actives 56% (n = 7,400). AID 463213;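 active = inhibition of yeast growth at or above a set limit in either of two repeat tests at 20 µM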;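 also: tim10-1 mutant grown at permissive 25 °C to find synthetic lethal compounds; 0% = DMSO yeast wells and 100% = medium wells without yeast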
* marks the source's active call; other numbers are inactive results; i = inactive; nt = not tested or not shown; + = active, no number. Only some compounds are listed: those with a hit (about 4.4% of all), similar ones and a draw of the others.

SMILES	TIM10 inh	tim10-1 inh	SUMO Mot1 rescue	tim23-1 inh	PfHsp90 yeast 2	tim10-1 confirm
Cc1cc(NC(=O)CSc2nc(C)c(C)n2CC(C)C)no1	-2.9	12.5	5.8	0.1	0.0	nt
CCNC(=O)CSc1nc(-c2ccc(F)cc2)cs1	11.9	9.9	-1.8	-3.1	-22.5	nt
O=C(CN1CCN(c2ccccn2)CC1)Nc1ccc(Cl)c(C(F)(F)F)c1	2.5	36.9	4.2	33.6	-22.1	nt
Cc1occc1C(=O)Nc1sc2c(c1C(N)=O)CCCCC2	38.7	48.5*	-15.7	27.7	-17.4	23.3
COCCOC(=O)C1=C(C)NC(=S)NC1/C=C/c1ccccc1 (centres undefined)	7.0	16.2	193.2	11.6	9.9	nt
COC(=O)c1ccc(CSc2ncnc3sc(C)c(C)c23)o1	29.1	45.7*	5.5	10.8	nt	37.0*
Nc1c(C(=O)c2ccccc2)sc2snc(SCC(=O)c3ccccc3)c12	18.3	62.2*	343.4	27.9	-12.8	66.5*
CCCCNc1ncnc2c1cnn2Cc1ccc(Cl)cc1	8.6	40.0*	3.8	23.0	9.9	11.2
N#Cc1c(-c2ccccc2)nc(SCc2cccc(Cl)c2)[nH]c1=O	17.5	42.1*	-7.3	33.3	-32.9	27.1
COC(=O)C(NS(=O)(=O)c1ccc(N2CCCC2=O)cc1)c1ccccc1 (centres undefined)	5.5	-6.8	1.3	1.7	-4.9	nt
COc1ccccc1N1CCN(C(=O)NCc2ccc(Cl)cc2)CC1	-5.2	18.2	19.0	17.0	-26.6	nt
COc1cnc(-c2ccccn2)nc1Sc1ccc(Cl)cc1	37.7	43.2*	-28.1	35.7	nt	30.5
CCN(CC)c1ccc(Nc2nc(-c3cccnc3)cs2)cc1	2.0	49.3*	67.0	29.5	8.5	33.3*
Cc1ccc(C(=O)N/N=C(/CC(=O)c2cccs2)C(F)(F)F)cc1	27.4	46.8*	10.9	47.4	-39.6	28.9*
Cc1ccc(C)c2c1[nH]c1ccccc12	30.7	41.0*	26.9	25.4	2.0	37.9*
O=C(N/N=C/c1ccc(O)c2ncccc12)c1cccc(Br)c1	10.5	52.3*	-25.0	15.0	104.2*	19.2
CCn1c(=N)n(CC(=O)c2ccc(Cl)c(Cl)c2)c2ccccc21	7.5	42.0*	-11.3	25.3	-18.7	10.0
CCOC(=O)C1=C(CC)Nc2ccccc2N=C1NC(=O)c1cc(C)on1	4.0	19.7	7.2	19.3	15.6	nt
COCCn1c(-c2ccc(Br)cc2)csc1=Nc1cccnc1	-1.2	41.5*	65.0	28.7	nt	16.7
COc1ccc(-c2nn(-c3ccccc3)cc2C(=O)N2CCN(S(=O)(=O)c3ccccc3C#N)CC2)cc1	6.9	-7.6	127.8	-9.5	nt	nt
CCOc1ccc(/C=N/NC(=O)C(O)c2ccccc2)c(O)c1 (centres undefined)	9.9	5.7	-9.2	16.0	11.9	nt
O=C(CSc1nnnn1Cc1ccccc1)c1ccccc1F	26.5	9.5	9.4	36.2	-6.2	nt
C=C(C)C1CC=C(C)/C(=N/NC(=O)CNc2ccc(OCC)cc2)C1 (centres undefined)	4.1	42.3*	25.2	28.3	-1.5	29.9
COc1ccc(-c2ccc3c(c2)C2CC3CCN2Cc2ccc(OC(F)(F)F)cc2)cc1 (centres undefined)	nt	nt	nt	nt	4.7	nt
CCCCS(=O)(=O)C(=C1Nc2ccccc2N1)S(=O)(=O)CCCC	-6.0	-6.4	-2.4	0.8	3.8	nt
SMILES	TIM10 inh	tim10-1 inh	SUMO Mot1 rescue	tim23-1 inh	PfHsp90 yeast 2	tim10-1 confirm
Cc1ccc(C2(C)NC(=O)N(CC(=O)N(Cc3ccccc3)C(C)(C)C)C2=O)cc1 (centres undefined)	4.5	26.8	7.0	25.2	-7.1	nt
CCOc1ccc(C(C)=O)cc1N1C(=O)C2C3C=CC(O3)C2C1=O (centres undefined)	-4.0	54.6*	8.5	-6.1	-12.5	22.8
C=C(C)COc1ccc(-c2[nH]ncc2Oc2ccccc2OC)c(O)c1	27.7	55.4*	1.2	42.5	8.7	39.4*
COc1ccc(-c2cc(-c3cc(F)ccc3O)[nH]n2)cc1OC	38.4	40.0	3.8	25.3	nt	13.6
Cc1ccc(NC(=S)N2CCC(c3ccccc3)C2)c(Cl)c1 (centres undefined)	12.2	8.7	3.5	27.9	-7.9	nt
COc1ccc(/C=C\C(=O)O[C@@H]2C(O)C(O[C@@H]3OC(C)[C@H](O[C@@H]4OCC(O[C@H]5O[C@H](CO)[C@@H](O)C(O)C5O)C(O)C4O)C(O)C3O)[C@H](OC(=O)[C@]34CCC(C)(C)C[C@@H]3C3=CCC5[C@@]6(C)CC(O)C(O[C@@H]7OC(CO)C(O)[C@H](O)[C@H]7O)[C@@](C)(C(=O)O)C6CC[C@@]5(C)[C@]3(CO)CC4)O[C@H]2C)cc1 (some centres undefined)	-12.0	47.8*	-3.8	16.2	107.8*	38.5*
COc1ccc(OC)c(NC(=O)CSc2ncnc3sc(C)cc23)c1	nt	nt	nt	nt	-5.0	nt
CC(=O)Nc1ccc(S(=O)(=O)N(C)CC(=O)OCC(=O)Nc2cc(C)on2)cc1	15.5	3.6	21.0	7.2	nt	nt
CCOC(=O)c1sc(Nc2cccc(C)c2C)nc1C	32.4	43.4*	-27.4	27.1	nt	32.3*
CCN(CC)S(=O)(=O)c1ccc(C(=O)/C=C/c2ccc(-c3ccc([N+](=O)[O-])cc3)o2)cc1	7.4	10.4	40.2	2.9	-5.6	nt
CC1CCCCN1C(=O)CN1C(=O)CSc2ccc(S(=O)(=O)N3CCOCC3)cc21 (centres undefined)	8.6	-3.5	143.6	-2.8	-0.4	nt
Cc1ccc(NS(=O)(=O)c2ccc3c(c2)OCCCO3)cc1S(=O)(=O)N1CCOCC1	-1.5	16.9	3.1	8.6	nt	nt
CCOc1cc(-c2c(C#N)c(N)nc3c2CCCC3C)ccc1O (centres undefined)	37.0	45.8*	304.8	48.9	-28.1	35.5*
CCOc1ccc2nc(NCCCNS(=O)(=O)c3ccccc3)c(C#N)cc2c1	3.3	42.3*	-4.5	21.4	-6.8	18.6
COc1cc(C(=O)N2CCN(Cc3ccccc3C(F)(F)F)CC2)cc(OC)c1OC	24.2	42.6*	9.6	27.2	-2.4	23.8
O=C(O)C1=CC[C@@H](c2ccc(Cl)cc2)N(S(=O)(=O)c2ccc(Cl)cc2)[C@H]1c1cccc(Cl)c1	-7.7	40.2*	27.8	9.3	-7.5	12.6
CCC(C)c1ccc(NC(=O)CC(C)=O)cc1 (centres undefined)	6.5	42.0*	-6.3	18.7	0.6	24.1
Cc1cc(N=Nc2ccc(Cl)cc2)cc(CN2CCCC2)c1O	24.6	44.5*	67.6	24.8	-3.7	26.9
Cn1nc(C(=O)Nc2ccccc2N2CCOCC2)ccc1=O	-14.3	-5.7	-9.7	-5.5	8.4	nt
Cc1nn(C(=O)CCCC(=O)NCc2ccccc2)c2ccccc12	-6.5	21.8	-3.5	13.5	24.6	nt
N#C/C(=N\Nc1cccc2ccccc12)c1nnc2n1CCCCC2	8.8	40.3*	+	14.9	18.5	16.1
Cc1nc2ccccc2c2oc(C(=O)NCC3COc4ccccc4O3)cc12 (centres undefined)	5.5	40.6*	85.4	29.8	nt	9.6

Screening results (PubChem BioAssay)
